Inconclusive results are not listed. Active and inactive are the calls of the source. Calls follow the shape of the dose curve; as a rule, active = well fitted curve in the direction sought with a large enough effect; inconclusive = small, poorly fitted or top-dose-only effect, or another doubt; inactive = no such curve, though single readings can be large or run the other way.
Target: Vasopressin V1b receptor (Homo sapiens) (UniProt P47901)
Test: Counterscreen Concentration-Response Assay for Antagonists of the Neuropeptide S Receptor: Vasopressin Receptor Calcium Signal Transduction
Conditions: CHO-AVPR1B, vasopressin-stimulated calcium fluorescence, FDSS
Description: NIH Chemical Genomics Center [NCGC] NIH Molecular Libraries Probe Production centers Network [MLPCN] MLPCN Grant: X01-DA026210-01 Assay Submitter (PI): Heilig, Markus Alexander NCGC Assay Overview: Neuropeptide S receptor (NPSR), previously known as GPR154, is a recently de-orphanized G protein coupled receptor. Its endogenous ligand is the 20 amino acids peptide Neuropeptide S (NPS). […] NPS and its receptor are found in various tissues. Specifically they are highly expressed in brain areas that have been implicated in modulation of arousal, stress and anxiety. Central administration of NPS in mice produces an unusual profile of activity by inducing wakefulness and arousal, while at the same time suppressing anxiety. Therefore, NPSR may represent a novel drug target for the treatment of sleep and anxiety disorders. To identify NPSR antagonists, we developed a cell-based assay with transfected NPS receptor. NPS can stimulate the production of cAMP as well as release intracellular calcium in Chinese hamster ovary cells stably expressing NPS receptor. This change in intracellular calcium can be detected using a calcium indicator dye on a calcium imaging plate reader system (FDSS). To validate the specific action of compounds on the NPS receptor, a counterscreen was developed that tests compounds' antagonism of AVPR1B vasopressin receptor stimulation by vasopressin. […] shares 27% identity with the NPS receptor.
NCGC Assay Protocol Summary: A Chinese hamster ovary (CHO) cell line stably expressing human vasopressin receptor (AVPR1B) was maintained in F-12 Kaighn's media (Invitrogen, Carlsbad, CA, 21127) supplemented with 10 % FBS, 100 units/ml penicillin, 100 ug/ml streptomycin and 250 ug/ml geneticin at 37C, 5% CO2 in a humidified atmosphere. Before the assay, aliquots of cells were frozen and stored at -135C. The assay was performed on a FDSS-7000 kinetic plate reader in 1536-well format. The maximums of kinetic fluorescence responses were converted into text files using the instrument's software data export utility. Data for antagonist response were normalized to the controls for basal activity (DMSO only) and 100% inhibition (no signal). AC50 values were determined from concentration-response data modeled with the standard Hill equation. CHO-V1B 1536-well FDSS assay protocol: (1) Frozen CHO-V1B cells were thaw, washed once with fresh media and resuspended in F-12 Kaighn's media supplemented with 10 % FBS, 100 units/ml penicillin and 100 ug/ml streptomycin. Cells were plated at 3 ul/well (1200 cells) to black, clear-bottom, tissue-culture treated 1536-well plates, and then cultured at 37C, 5 % CO2 for 16 to 30 hours. (2) Add 3 ul of calcium dye (from High Performance PBX Calcium Assay Kit, BD Biosciences). The calcium dye was prepared according to the manufactory's instruction. (3) Incubation at 37C, 5 % CO2 for 60 min. (4) Add 23 nl/well of compound in DMSO solution. The final titration for each compound was between 0.6 nM and 46 uM. (5) Load plates to FDSS-7000. The following steps were performed on FDSS-7000. (6) Record fluorescent background (Ex 480 nm, Em 520-560 nm) for 10 s. (7) Add 2 ul of stimulation reagent (1X HBSS buffer, 0.1% BSA, 60 nM vasopressin). Record antagonist response (Ex 480 nm, Em 520-560 nm) for 180 s. Keywords: MLSMR, MLPCN, NIH Roadmap, qHTS, NCGC, NPS, Neuropeptide S Antagonists

Sequence of Vasopressin V1b receptor (Homo sapiens) (P47901 whole entry, looked up): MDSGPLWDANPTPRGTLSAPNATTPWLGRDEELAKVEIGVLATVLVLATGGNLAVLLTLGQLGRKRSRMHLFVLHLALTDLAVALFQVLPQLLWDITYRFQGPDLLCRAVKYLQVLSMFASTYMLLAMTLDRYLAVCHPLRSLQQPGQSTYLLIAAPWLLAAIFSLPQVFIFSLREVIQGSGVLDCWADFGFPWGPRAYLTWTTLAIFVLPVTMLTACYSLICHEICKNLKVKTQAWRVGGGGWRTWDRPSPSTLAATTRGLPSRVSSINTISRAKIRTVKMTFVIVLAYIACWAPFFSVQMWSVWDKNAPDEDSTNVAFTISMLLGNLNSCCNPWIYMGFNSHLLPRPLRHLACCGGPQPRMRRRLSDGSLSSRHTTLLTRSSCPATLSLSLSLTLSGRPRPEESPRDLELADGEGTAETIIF

Row | SMILES | max response
1 | COc1cccc(C2c3c(ncn(-c4cccnc4)c3=N)Oc3ccc4ccccc4c32)c1 (stereo not given) | -4.29% (inactive)
2 | N=c1c2c(ccn1CCc1ccccc1)Oc1ccc3ccccc3c1C2c1ccccc1 (stereo not given) | 11.4% (inactive)
3 | COc1cccc(C2c3c(ncn(-c4ccc(F)cc4)c3=N)Oc3ccc4ccccc4c32)c1 (stereo not given) | -36.5% (inactive)
4 | COc1cccc(C2c3c(ncn(-c4ccccc4C(C)(C)C)c3=N)Oc3ccc4ccccc4c32)c1 (stereo not given) | 9.94% (inactive)
5 | COc1cccc(C2c3c(ncn(-c4ccc(Br)cc4)c3=N)Oc3ccc4ccccc4c32)c1 (stereo not given) | 0.304% (inactive)
6 | CCC(C)(CCN1CCOCC1)N(Cc1cc2ccccc2n(C)c1=O)C(=O)C1CCCCC1 (stereo not given) | -9.76% (inactive)
7 | CCOc1ccc(C2c3c(ncn(-c4ccccc4)c3=N)Oc3ccc4ccccc4c32)cc1OCC (stereo not given) | -23.4% (inactive)
8 | COc1ccc(C2c3c(ncn(CCN4CCOCC4)c3=N)Oc3ccc4ccccc4c32)cc1 (stereo not given) | -23.1% (inactive)
9 | Cc1c(P(=S)(c2ccccc2)c2ccccc2)[n+]2ccccc2n1C/C=C/c1ccccc1 | 1.44% (inactive)
10 | COc1cccc(C2c3c(ncn(-c4ccccc4)c3=N)Oc3ccc4ccccc4c32)c1OC (stereo not given) | -5.77% (inactive)
11 | COc1cccc(C2c3c(ncn(-c4ccccn4)c3=N)Oc3ccc4ccccc4c32)c1 (stereo not given) | 29.6% (inactive)
12 | COc1cccc(C2c3c(ncn(-c4ccc(NC(C)=O)cc4)c3=N)Oc3ccc4ccccc4c32)c1 (stereo not given) | -34.2% (inactive)
13 | COc1cccc(C2c3c(ncn(-c4ccccc4)c3=N)Oc3ccc4ccccc4c32)c1 (stereo not given) | -8.43% (inactive)
14 | COc1cccc(C2c3c(ncn(-c4ccccc4-c4ccccc4)c3=N)Oc3ccc4ccccc4c32)c1 (stereo not given) | 13.8% (inactive)
15 | CCOC(=O)CC(=O)Nc1ncnc2c1C(c1ccccc1)c1c(ccc3ccccc13)O2 (stereo not given) | -17.5% (inactive)
16 | O=C(NCc1ccccc1)Nc1ncnc2c1C(c1ccccc1)c1c(ccc3ccccc13)O2 (stereo not given) | -5.16% (inactive)
17 | COc1cccc(C2c3c(ncn(-c4cccc(Cl)c4)c3=N)Oc3ccc4ccccc4c32)c1 (stereo not given) | -5.71% (inactive)
18 | COc1ccc(C2c3ccccc3Oc3ncn(CCN4CCOCC4)c(=N)c32)cc1OC (stereo not given) | 20.8% (inactive)
19 | COc1cccc(C2c3c(ncn(-c4ccc(C#N)cc4)c3=N)Oc3ccc4ccccc4c32)c1 (stereo not given) | -46.5% (inactive)
20 | COc1ccc(C2c3c(n(CCc4ccccc4)cnc3=N)Oc3ccc4ccccc4c32)cc1OC (stereo not given) | -53.4% (inactive)

Row | SMILES | max response
21 | COc1ccc(C2c3c(nc(C)[nH]c3=O)Oc3ccc4ccccc4c32)cc1OC (stereo not given) | -25.8% (inactive)
22 | COc1ccc(C2c3c(nc(Cc4ccccc4)[nH]c3=O)Oc3ccc4ccccc4c32)cc1OC (stereo not given) | 14.7% (inactive)
23 | COc1cccc(C2c3c(ncn(-c4ccccc4SC)c3=N)Oc3ccc4ccccc4c32)c1 (stereo not given) | 14.8% (inactive)
24 | COc1cccc(C2c3c(ncn(-c4ccc5c(c4)OCO5)c3=N)Oc3ccc4ccccc4c32)c1 (stereo not given) | -20.7% (inactive)
25 | COc1cccc(C2c3c(ncn(Cc4cccs4)c3=N)Oc3ccc4ccccc4c32)c1 (stereo not given) | 22.2% (inactive)
26 | N=c1c2c(ncn1-c1ccccc1)Oc1ccc3ccccc3c1C2c1ccc2c(c1)CCO2 (stereo not given) | -13.6% (inactive)
27 | CCOC(=O)CCCC(=O)Nc1ncnc2c1C(c1ccccc1)c1c(ccc3ccccc13)O2 (stereo not given) | -39.8% (inactive)
28 | COc1cccc(C2c3c(ncn(-c4ccccc4C)c3=N)Oc3ccc4ccccc4c32)c1 (stereo not given) | -2.54% (inactive)
29 | COc1cccc(C2c3c(ncn(-c4ccccc4Cl)c3=N)Oc3ccc4ccccc4c32)c1 (stereo not given) | 1.44% (inactive)
30 | COc1ccc(C2c3c(N)nc(CCc4ccccc4)nc3Oc3ccc4ccccc4c32)cc1OC (stereo not given) | -20.6% (inactive)
31 | Cc1c(P(=S)(c2ccccc2)c2ccccc2)[n+]2ccccc2n1CCCc1ccccc1 | -9.72% (inactive)
32 | COc1ccc(C2c3c(n(CCCc4ccccc4)cnc3=N)Oc3ccc4ccccc4c32)cc1OC (stereo not given) | -23.2% (inactive)
33 | CC(C)(C)OC(=O)Nc1ncnc2c1C(c1ccccc1)c1c(ccc3ccccc13)O2 (stereo not given) | 14.3% (inactive)
34 | Cc1c(P(=S)(c2ccccc2)c2ccccc2)c2ccccc2n1Cc1ccccc1 | 0.753% (inactive)
35 | Nc1ncnc2c1C(c1ccccc1)c1c(ccc3ccccc13)O2 (stereo not given) | 4.27% (inactive)
36 | Cc1c(P(=S)(c2ccccc2)c2ccccc2)c2ccccc2n1C/C=C/c1ccccc1 | 0.93% (inactive)
37 | N=c1c2c(ccn1CCCc1ccccc1)Oc1ccc3ccccc3c1C2c1ccccc1 (stereo not given) | -23.7% (inactive)
38 | COc1cccc(C2c3c(ncn(-c4cccc(F)c4)c3=N)Oc3ccc4ccccc4c32)c1 (stereo not given) | -14.9% (inactive)
39 | COc1cccc(C2C(C#N)=C(NC(=O)NCc3ccccc3)Oc3ccc4ccccc4c32)c1 (stereo not given) | -21.8% (inactive)
40 | COc1cccc(C2c3c(ncn(-c4ccccc4Br)c3=N)Oc3ccc4ccccc4c32)c1 (stereo not given) | 18.9% (inactive)
